Screening data deposited in PubChem BioAssay by several laboratories.
Exocytosis inh: LAMP-1 surface exposure blockers, TALL-104 cells – cell-based, flow cytometry, MLPCN library, primary screen | TALL-104 LAMP-1 surface exposure; cells stimulated with thapsigargin and PMA | inhibition, % at 10 µM | 0.66% of 360,000 active;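 active = inhibition above about 55%, limit read from the data; inconclusive = no clear call, values can overlap the other calls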
B2AR ag: beta2AR agonists driving receptor internalization, primary screen, cell-based, FAP fluorogen, flow cytometry | Beta-2 adrenergic receptor (Homo sapiens), P07550 | Am2.2-beta2AR cells | 0.43% of 340,000 active | response, % (test concentration not listed);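 active = response above a set limit, near 3 SD of response in nonfluorescent compounds, cut at about 42% in these data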
Target sequence (P07550 whole entry, looked up): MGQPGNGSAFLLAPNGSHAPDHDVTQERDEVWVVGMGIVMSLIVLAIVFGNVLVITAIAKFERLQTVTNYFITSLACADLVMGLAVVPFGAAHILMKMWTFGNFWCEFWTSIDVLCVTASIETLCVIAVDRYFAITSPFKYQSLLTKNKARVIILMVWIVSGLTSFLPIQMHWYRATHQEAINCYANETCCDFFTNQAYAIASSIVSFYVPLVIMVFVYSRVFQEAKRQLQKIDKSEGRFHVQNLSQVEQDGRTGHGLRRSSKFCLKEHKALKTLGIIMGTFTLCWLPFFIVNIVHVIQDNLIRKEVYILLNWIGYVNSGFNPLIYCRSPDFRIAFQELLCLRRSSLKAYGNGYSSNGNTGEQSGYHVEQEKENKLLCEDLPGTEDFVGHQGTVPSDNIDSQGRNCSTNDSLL
PP1 inh: PP1-alpha phosphatase inhibitors, primary screen, counter-screen for PP5 inhibitor project, biochemical, fluorescence, OMFP substrate, single point; Serine/threonine-protein phosphatase PP1-alpha catalytic subunit (Homo sapiens), P62136; purified PP1alpha; inhibition, % at 6.7 µM; 0.9% of 320,000 active; AID 2235, 2010;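 active = inhibition above the mean inhibition of all tested compounds plus 3 SD, computed separately for each screening campaign, cut at about 15% in these data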
NadD inh: inhibitors of S. aureus NadD, primary screen, biochemical, colorimetric, uHTS; inhibition, % at 20 µM; purified NadD enzyme, colorimetric absorbance read-out; Nicotinate-nucleotide adenylyltransferase NadD (Staphylococcus aureus N315); 0.78% of 360,000 active; in the data active = inhibition above about 26%
GRK2 inh: compounds blocking aptamer binding on GRK2 – biochemical, human GRK2, bead flow cytometry, HTS, primary screen | FAM-aptamer displacement from GRK2 | inhibition of aptamer binding, % at 10 µM | 0.59% of 330,000 active;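 active = inhibition of aptamer binding above 40%, roughly 3 SD of noise, on plates passing a quality check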;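 note: median bead fluorescence of bound FAM aptamer so fluorescent compounds give negative values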
GRK2 CP1: GRK2 aptamer-displacing inhibitors, retest, confirmation, biochemical, cherry pick 1, bead flow cytometry | shares compounds with GRK2 inh | 4% of 2,000 active | AID 504451, 2011 | bead-bound GRK2, FAM-aptamer displacement | aptamer displacement, % at 10 µM;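 active = aptamer displacement above 40%, near three times the noise of non-fluorescent compounds, on plates passing quality checks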;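 note: negative values mostly reflect intrinsic compound fluorescence rather than true enhancement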
FAM quench CP1: quenches fluorescent RNA aptamer, GRK2 hit artifact | shares compounds with GRK2 inh | Carboxyfluorescein RNA aptamer on beads, flow cytometry quenching; hits give low values | fluorescence response (% of DMSO), % at 10 µM | 2,000 tested, under 10 active;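 active = compounds that quench the bead-bound fluorescent RNA probe, cutting fluorescence to under half of the solvent control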;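 note: counterscreen run without GRK2 so only probe quenching by compound is measured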
GRK2 CP2: GRK2 aptamer-displacing inhibitors, hit retest, confirmation, biochemical, cherry pick 2, bead flow cytometry; inhibition of aptamer binding, % at 10 µM; AID 504782, 2011; bead-bound GRK2, FAM-aptamer displacement; 360 tested, under 10 active; shares compounds with GRK2 inh;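 active = inhibition of aptamer binding above 40%, about triple the noise seen with nonglowing compounds, on plates passing quality control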;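 note: negative values mostly come from compounds that fluoresce themselves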
FAM quench CP2: quenches fluorescent RNA aptamer, GRK2 hit artifact | fluorescence response vs DMSO, % at 10 µM | 360 tested, under 10 active | carboxyfluorescein RNA aptamer beads, flow cytometry quenching; hits give low values | AID 588494 | shares compounds with GRK2 inh;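 active = response vs DMSO under 50%, meaning signal dropped by over half, treated as fluorescence quencher; inconclusive = no clear call, values can overlap the other calls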;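 note: labelled aptamer on streptavidin beads without GRK2 as a quench counter-screen; 100% = bead fluorescence of DMSO wells and lower means quenching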
* = called active by the depositor. Shown are actives, neighbours in structure and some others; about 2.9% of the full set was active somewhere.

Screening COc1ccc(NC(=O)CSc2nc3c([nH]c4ccccc43)c(=O)n2C)c(OC)c1 returned Exocytosis inh -2, B2AR ag 0, PP1 inh -1, NadD inh 14, GRK2 inh 97*, GRK2 CP2 0 and FAM quench CP2 96.
`OC[C@@H](O)[C@H](O)C(/C=N/Nc1ccccc1)=N\Nc1ccccc1` gave Exocytosis inh -5, B2AR ag 12, PP1 inh 2, NadD inh 6, GRK2 inh 40, GRK2 CP1 0 and FAM quench CP1 96.
Screening COc1ccccc1/C=C/C(=O)OCC(=O)N1CCc2ccccc21 returned Exocytosis inh 2, B2AR ag -5, PP1 inh 7, NadD inh -6, GRK2 inh 95*, GRK2 CP1 -4 and FAM quench CP1 102.
`O=C(NCc1ccc(F)cc1)c1cnc(-c2ccccn2)nc1C(F)(F)F` gave Exocytosis inh -1, B2AR ag -7, PP1 inh 4, NadD inh 8 and GRK2 inh 0.
For C=C(C)CSc1nc2sc3c(c2c(=O)n1-c1ccc(C)cc1)CCN(C)C3 the results were Exocytosis inh -3, B2AR ag 9, NadD inh 2, GRK2 CP1 0 and FAM quench CP1 101.
`COc1ccc(S(=O)(=O)N(C)C)cc1NC(=O)Cc1c[nH]c2ccccc12` gave Exocytosis inh 1, B2AR ag 2, PP1 inh -1, NadD inh 1 and GRK2 inh 0.
`CCc1ccc2nc3c(c(C(=O)O)c2c1)CCC3` gave Exocytosis inh 1, B2AR ag 3, PP1 inh -3, NadD inh 13, GRK2 inh 13, GRK2 CP2 13 and FAM quench CP2 101.
`O=C(NN=Cc1ccccc1)C(Oc1ccccc1)c1ccccc1` (centres undefined) gave Exocytosis inh 1, B2AR ag 1 and NadD inh 2.
For CCOC(=O)c1sc2nc(CN3CCN(c4cccc(C(F)(F)F)c4)CC3)[nH]c(=O)c2c1C the results were Exocytosis inh 0, B2AR ag 5, PP1 inh -4, NadD inh 1 and GRK2 inh 1.
Screening COc1ccc(NC(=O)Cc2ccc(Cl)cc2)cc1NC(=O)c1ccco1 returned Exocytosis inh -1, B2AR ag 10, PP1 inh -3, NadD inh -6, GRK2 inh 70*, GRK2 CP1 -7 and FAM quench CP1 95.
Cc1cc(-c2ccc(Cl)cc2)n2nc(C)cc2n1 was read as Exocytosis inh -6, B2AR ag 0, PP1 inh -4, NadD inh 6, GRK2 inh 45*, GRK2 CP1 -5 and FAM quench CP1 102.
Screening O=C(NCc1cccnc1)c1cccc(NC(=O)c2ccco2)c1 returned Exocytosis inh -2, B2AR ag -2, PP1 inh 1, NadD inh 1, GRK2 inh 0, GRK2 CP1 5 and FAM quench CP1 97.
For O=c1oc2ccccc2c(O)c1/C=N/c1ncccn1 the results were Exocytosis inh 0, B2AR ag 4, PP1 inh -3, NadD inh 0 and GRK2 inh 3.
Screening Nc1ccc(O)c2c1C(=O)c1ccccc1C2=O returned Exocytosis inh 4, B2AR ag 0, PP1 inh 2, NadD inh 9, GRK2 inh 41*, GRK2 CP1 1 and FAM quench CP1 93.
For c1ccc(CN(CC2=NCCN2)c2ccccc2)cc1 the results were Exocytosis inh -6, B2AR ag 8, PP1 inh 10, NadD inh -4, GRK2 inh 0, GRK2 CP1 2 and FAM quench CP1 100.
CC(c1ccco1)N(C(=O)C12CC3CC(CC(C)(C3)C1)C2)c1ccccn1 (centres undefined) was read as Exocytosis inh -2, B2AR ag 4, PP1 inh 3, NadD inh -6, GRK2 inh 55*, GRK2 CP1 -7 and FAM quench CP1 99.
For CCOc1ccc(C2=NNC(c3cccnc3)=Nc3ccc(OC)cc32)cc1 the results were Exocytosis inh -1, B2AR ag -1, PP1 inh -2, NadD inh 7, GRK2 inh 100*, GRK2 CP1 3 and FAM quench CP1 101.
`O=C(c1ccco1)N(CCCN1CCOCC1)c1nc(-c2ccc(Cl)cc2)cs1` gave Exocytosis inh -2, B2AR ag -11, PP1 inh 1, NadD inh -6, GRK2 inh 2, GRK2 CP1 1 and FAM quench CP1 103.
COc1cc(OC)cc(C(=O)NCc2ccc3c(c2)cc(C)n3C)c1 was read as Exocytosis inh -7, B2AR ag -13, PP1 inh 3, NadD inh 17, GRK2 inh 82*, GRK2 CP1 3 and FAM quench CP1 98.
Cc1cc(OCc2nc(-c3ccncc3)no2)cc(C)c1Cl was read as Exocytosis inh 6, B2AR ag 2, PP1 inh 5, NadD inh -3, GRK2 inh 47*, GRK2 CP1 -1 and FAM quench CP1 100.
O=C(NCC1CCCO1)c1cccc(NC(=O)c2ccco2)c1 (centres undefined) was read as Exocytosis inh 14, B2AR ag 3, PP1 inh -1, NadD inh 2, GRK2 inh 0, GRK2 CP1 -1 and FAM quench CP1 111.
CC(C)CCNC(=O)c1ccc(-n2cnc3cccnc32)cc1 was read as Exocytosis inh 0, B2AR ag -1, PP1 inh -6, NadD inh -5, GRK2 inh 45*, GRK2 CP1 -1 and FAM quench CP1 98.
CC(=O)c1cccc(NC(=O)C(OC(=O)c2cccs2)c2ccccc2)c1 (centres undefined) was read as Exocytosis inh 2, B2AR ag -5, PP1 inh 1, NadD inh -6 and GRK2 inh 0.
`Cc1cc(C)n(/N=C/c2c[nH]c3ccccc23)c(=O)c1C#N` gave Exocytosis inh 0, B2AR ag -4, PP1 inh -6, NadD inh -3, GRK2 inh 65*, GRK2 CP1 1 and FAM quench CP1 108.
